Shown are actives, neighbours in structure and some others; about 3.7% of the full set was active somewhere.
HepG2 viability: counter-screen for TGF-b inhibitors: cytotoxicity in HepG2 cells; HepG2 CAGA-GFP viability, ATP luminescence, 18 h; Potency, µM (doses to about 46.1 µM), usual class: cytotoxic; actives 0.76% (n = 410,000)
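HepG2 CAGA-GFP cells (1000/well, DMEM with 1% FBS) received compound, then TGF-beta at 500 pg/mL final, and were incubated 18 hours at 37 degrees C. Viability was read by CellTiter-Glo luminescence. Media-only wells were set as complete cell-killing and DMSO as no toxicity.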
TGFb inhibitor: inhibitors of TGF-b signaling; HepG2 CAGA-GFP TGF-b/SMAD3 reporter, GFP fluorescence, 18 h; TGF-beta stimulated, 500 pg/mL final; Potency, µM (series often up to 46.1 µM), most hits filed as inhibitors; actives 1.2% (n = 410,000); further: nearly all actives have a fitted effect of over 65% in size
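TGF-beta reporter screen: HEPG2 CAGA-GFP, 1% FBS, 500 pg/mL TGF-beta final, 18 h; per-cell GFP summed per well; curves fitted and categorized by class.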
ATXN viability: cell viability loss in ATXN counter-screen. S2 cells (HEK-293 line with an ATXN2-luciferase reporter) viability, CellTiter-Fluor protease fluorescence, 24 h. Potency, µM (top dose mostly 56.7 µM), most hits filed as cytotoxic. AID 651635. actives 0.49% (n = 400,000); further: nearly all actives have a fitted effect of over 40% in size
GLP-1R agonist: activates the human GLP-1 receptor | P43220 | HEK293 GLP-1R CRE-luciferase, luminescence, 4-6 h; cells express a hypersensitive GLP-1R form | Potency, µM (top dose mostly 45.6 µM), actives largely listed as activators | actives 0.007% (n = 380,000) | AID 624172
Target sequence (P43220 whole entry, looked up): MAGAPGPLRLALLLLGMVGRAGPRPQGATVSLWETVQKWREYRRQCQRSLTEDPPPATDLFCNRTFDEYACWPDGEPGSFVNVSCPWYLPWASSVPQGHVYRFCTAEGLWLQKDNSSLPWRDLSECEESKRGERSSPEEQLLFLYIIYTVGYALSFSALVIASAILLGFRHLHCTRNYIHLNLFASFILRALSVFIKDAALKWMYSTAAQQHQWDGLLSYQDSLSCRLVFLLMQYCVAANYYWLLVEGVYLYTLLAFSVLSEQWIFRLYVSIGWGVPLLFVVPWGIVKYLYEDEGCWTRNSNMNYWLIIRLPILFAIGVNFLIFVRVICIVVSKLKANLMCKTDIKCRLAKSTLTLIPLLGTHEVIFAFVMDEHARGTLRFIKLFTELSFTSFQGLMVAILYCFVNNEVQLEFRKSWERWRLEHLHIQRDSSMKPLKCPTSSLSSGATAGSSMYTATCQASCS
GLP1R inv ag: inverse agonists of human GLP-1 receptor. actives 1.6% (n = 410,000). P43220. Potency, µM (highest dose often 38.3 µM), usual class: inhibitors. AID 624417. HEK293 GLP-1R CRE-luciferase, luminescence, 24 h; GLP-1R form is constitutively active; further: nearly all actives have a fitted effect of over 55% in size
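Constitutively active GLP-1R drives a cAMP-responsive luciferase in stably transfected HEK293 cells; test compounds are added after overnight (12 h) attachment and left 24 hr, and signal loss in luminescence marks inhibition.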
ATXN2 expr inh: ATXN2 expression inhibition. HEK-293 ATXN2-luciferase reporter, luminescence, 24 h. Potency, µM (doses to about 57 µM), actives largely listed as inhibitors. actives 0.72% (n = 360,000). AID 1745845; further: nearly all actives have a fitted effect of over 55% in size
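ATXN2-luciferase reporter cells (luciferase flanked by upstream and downstream ATXN2 gene portions) were treated 24 h at 37 °C with compounds at up to 57 uM. SteadyGlo luminescence gave expression; GF-AFC fluorescence gave viability.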
A number is an active result; – = inactive; ? = inconclusive; · = no result given; ! = not confirmed by another sample. The call rests on the fitted dose curve; in most records, active means well fitted curve in the direction sought with a large enough effect; inconclusive means small, poorly fitted or top-dose-only effect, or another doubt; inactive means no such curve, though single readings can be large; an effect the other way counts as inactive or inconclusive.

SMILES | HepG2 viability | TGFb inhibitor | ATXN viability | GLP-1R agonist | GLP1R inv ag | ATXN2 expr inh
CC1CCCCN1S(=O)(=O)c1ccc2c(c1)oc(=O)n2CC(=O)Nc1ccc(Cl)cc1 (configuration not stated) | – | ? | – | · | – | –
Cc1cccc(-n2c(/C=C/c3ccc([N+](=O)[O-])o3)nc3ccccc3c2=O)c1 | – | ? | ? | ? | – | 14µM
CC1CC(C)CC(C)C(O)C(C#N)=CC=CCC(C2CCCC2C(=O)O)OC(=O)CC(O)C(C)C1 (configuration not stated) | – | ? | ? | – | ? | 0.75µM
CC(C)c1ccc(Oc2cccc3c2S(=O)(=O)N(C2CCCC2)CC(COCc2ccccc2)O3)cc1 (configuration not stated) | – | – | – | – | 5.62µM | –
c1ccc(-c2nn(-c3ccccc3)[n+](-c3ccccc3)n2)cc1 | – | 10µM | ? | – | – | ?
O=C(N[C@@H]1N=C(c2ccccc2F)c2cccc3c2N(CC3)C1=O)c1cc2ccccc2[nH]1 | · | · | – | – | · | –
COc1ccccc1C(=O)Nc1ccc2nc(SCC(=O)N(C)c3ccccc3)sc2c1 | – | – | ? | · | – | ?
CCC1C(c2ccccc2)NC(c2ccccc2)CC1(O)c1ccc(F)cc1 (configuration not stated) | – | ? | ? | – | 11µM | ·
CNCCCc1ccccc1 | – | – | – | – | – | –
CN(C[C@H](Cc1ccccc1)N(C[C@H](c1ccccc1)N(CCc1ccccc1)N=O)N=O)N=O | – | – | – | – | ? | –
O=C(CN1CCOCC1)c1ccc2ccccc2c1 | – | – | · | · | · | ·
c1ccc(CCc2ccc3n2Cc2cnnn2-c2ccccc2-3)cc1 | – | ? | – | – | 11µM | –
C=CC[C@@H](CC/C=C/C=C/CC/C=C\[C@@H]1CSC([C@@H]2C[C@@H]2C)=N1)OC | – | 14µM | · | – | ? | ?
CC(=NCCCN1CCOCC1)c1c(O)n(Cc2ccccc2)c(=O)[nH]c1=O | – | – | – | – | – | –
CCC(=O)[C@@H](C)[C@@H](O)[C@H](C)C[C@@H](C)C1OC(=O)C[C@@]2(O)CC=C(C)C(O2)C(C)=CCCC[C@H](O[C@H]2C[C@@H](OC(N)=O)[C@H](O)[C@@H](C)O2)C=C[C@H](C)C[C@H]1C (some centres not stated) | · | · | 14.1µM | – | – | –
CC12CC[C@H]3[C@@H](CCC4(O)C[C@H](O)CCC34/C=N/NC(=O)c3ccccc3Cl)C1(O)CCC2C1=CC(=O)OC1 (some centres not stated) | – | – | – | – | – | –
C=C[C@@H]1C[C@@]1(C)[C@@H](NP(=O)(c1ccccc1)c1ccccc1)c1ccccc1 | – | ? | ? | – | 10µM | –
Nc1cccc(NP(=O)(c2ccccc2)c2ccccc2)c1 | – | – | – | – | – | ·
COc1cccc(C(c2nnnn2-c2ccc3c(c2)OCCO3)N2CCC(n3c(=O)[nH]c4ccccc43)CC2)c1OC (configuration not stated) | 12.6µM | ? | – | – | – | 15.8µM
C[C@@H](C1CC[C@@]2(O)C3=CC(=O)[C@@H]4C[C@@H](O)[C@@H](O)C[C@]4(C)[C@H]3CC[C@]12C)[C@H](O)CCC(C)(C)O (some centres not stated) | – | – | · | · | · | ·
Cc1ccc(-c2cc(-c3ccc(C)cc3)[n+](C)o2)cc1 | – | 7.1µM | – | – | ? | –
c1ccc2c(CNC3CCCCCC3)c[nH]c2c1 | – | ? | 28µM | – | ? | 20µM
CC(=O)OCC1=C(C(=O)O)N2C(=O)[C@@H](N)[C@H]2SC1 | · | · | – | · | · | –
CN1CCN(C(=O)COc2ccc(-c3nc4ccccc4s3)cc2)CC1 | · | – | – | – | 6.3µM | ?

High-throughput results deposited in PubChem by National Center for Advancing Translational Sciences (NCATS).
